Test results taken from PubChem BioAssay AID1159580 (chemical genetic matrix, 2015).
Several values for one entry are separate records, joined by “and”; a condition that tells them apart may be missing. Equal values may be shown once. Among all 5,500 compounds or so, about 2,000 (36%) were called active. Inconclusive results (about 18%) are left out. Rule as the data show it: active = normalized growth mostly below about 0.91 (no sharp cut-off); inconclusive = no clear call, values can overlap the other calls; inactive = mostly above about 0.92. Some of the results follow.

Test: chemical genetic growth profiling, strain panel (AID 1159580);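 also: tested at 20 µM; growth read once vehicle control cultures reached saturation at 30 °C; 1 = growth at the plate median or of vehicle wells; lower values mean less growth of the strain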
Conditions: S. cerevisiae deletion strains, growth OD

Measured: normalized growth

N[C@H](Cc1cc(I)c(Oc2ccc(O)c(I)c2)c(I)c1)C(=O)O
active: locus YBR009C, strain hhf1, active compounds read low 0.893 | locus YDR318W, strain mcm21, active compounds read low 0.917 | locus YJL095W, strain BCK1 (second series), active compounds read low 0.865 | locus YJL164C, strain tpk1, active compounds read low 0.911 | locus YJL166W, strain qcr8, active compounds read low 0.884
inactive: locus YAL013W, strain DEP1, active compounds read low 1.01 | locus YAL021C, strain ccr4, active compounds read low 1.03 | locus YAL026C, strain drs2, active compounds read low 0.982 | locus YAL030W, strain snc1, active compounds read low 1 | locus YBL061C, strain skt5, active compounds read low 0.994 | locus YBR021W, strain FUR4, active compounds read low 0.989 | locus YBR023C, strain chs3, active compounds read low 0.986 | locus YBR171W, strain sec66, active compounds read low 0.996 | locus YBR229C, strain ROT2, active compounds read low 1 | locus YBR231C, strain swc5, active compounds read low 1 | locus YBR279W, strain paf1, active compounds read low 0.991 | locus YCL011C, strain gbp2, active compounds read low 1 | locus YCL016C, strain dcc1, active compounds read low 0.981 | locus YCL029C, strain bik1, active compounds read low 1.01 | locus YCL061C, strain MRC1, active compounds read low 0.987 | locus YCL069W, strain vba3, active compounds read low 1 | locus YCR088W, strain abp1, active compounds read low 1 | locus YDL005C, strain med2, active compounds read low 1 | locus YDL035C, strain GPR1, active compounds read low 0.992 | locus YDL040C, strain nat1, active compounds read low 1.01 | locus YDL074C, strain BRE1, active compounds read low 0.939 | locus YDL101C, strain DUN1, active compounds read low 0.998 | locus YDL134C, strain PPH21, active compounds read low 1 | locus YDL185W, strain tfp1, active compounds read low 0.996 | locus YDL192W, strain arf1, active compounds read low 0.987 | locus YDR001C, strain nth1, active compounds read low 1.01 | locus YDR069C, strain doa4, active compounds read low 0.992 | locus YDR101C, strain arx1, active compounds read low 0.974 | locus YDR137W, strain rgp1, active compounds read low 0.985 | locus YDR150W, strain NUM1, active compounds read low 1.05 | locus YDR159W, strain sac3, active compounds read low 0.978 | locus YDR162C, strain NBP2, active compounds read low 0.999 | locus YDR195W, strain ref2 1 | locus YDR297W, strain sur2, active compounds read low 0.996 | locus YDR334W, strain swr1, active compounds read low 0.997 | locus YDR335W, strain msn5, active compounds read low 0.999 | locus YDR388W, active compounds read low 0.985 | locus YDR392W, strain spt3, active compounds read low 0.748 | locus YDR502C, strain sam2, active compounds read low 0.977 | locus YEL003W, strain gim4, active compounds read low 0.998 | locus YEL037C, strain rad23, active compounds read low 1 | locus YEL061C, strain CIN8 (second series), active compounds read low 1 | locus YEL061C, strain CIN8, active compounds read low 1.01 | locus YER015W, strain faa2, active compounds read low 1 | locus YER016W, strain bim1, active compounds read low 0.995 | locus YER110C, active compounds read low 1 | locus YER111C, strain swi4, active compounds read low 0.993 | locus YER155C, strain BEM2 (second series), active compounds read low 0.958 | locus YER155C, strain BEM2, active compounds read low 0.997 | locus YER167W, strain BCK2, active compounds read low 0.946 | locus YFR010W, strain ubp6, active compounds read low 0.997 | locus YGL078C, strain dbp3, active compounds read low 0.98 | locus YGL086W, strain mad1, active compounds read low 0.946 | locus YGL167C, strain pmr1, active compounds read low 1 | locus YGL173C, strain kem1, active compounds read low 0.952 | locus YGL227W, strain vid30, active compounds read low 0.993 | locus YGL240W, strain doc1, active compounds read low 0.973 | locus YGL248W, strain PDE1, active compounds read low 0.998 | locus YGL253W, strain hxk2, active compounds read low 0.981 | locus YGR078C, strain PAC10, active compounds read low 0.966 | locus YGR135W, strain pre9, active compounds read low 0.959 | locus YGR229C, strain SMI1, active compounds read low 0.981 | locus YGR252W, strain gcn5, active compounds read low 0.87 | locus YHR013C, strain ard1, active compounds read low 0.971 | locus YHR027C, strain rpn1, active compounds read low 0.997 | locus YHR030C, strain SLT2, active compounds read low 0.997 and 1.05 | locus YHR079C, strain IRE1 (second series), active compounds read low 0.999 | locus YHR079C, strain IRE1, active compounds read low 1.05 | locus YHR094C, strain hxt1, active compounds read low 0.999 | locus YHR129C, strain ARP1, active compounds read low 1 | locus YHR142W, strain chs7, active compounds read low 0.964 | locus YHR200W, strain rpn10, active compounds read low 0.992 | locus YIL066C, strain RNR3, active compounds read low 0.951 | locus YIL073C, strain SPO22, active compounds read low 0.967 | locus YIL125W, strain kgd1, active compounds read low 0.99 | locus YIR030C, strain dcg1, active compounds read low 0.993 | locus YJL092W, strain hpr5, active compounds read low 0.998 | locus YJL095W, strain BCK1, active compounds read low 0.964 and 1.04 | locus YJL115W, strain asf1, active compounds read low 0.998 | locus YJL129C, strain trk1, active compounds read low 0.97 | locus YJL134W, strain LCB3, active compounds read low 1 | locus YJL154C, strain vps35, active compounds read low 1 | locus YJL168C, strain set2, active compounds read low 0.996 | locus YJL187C, strain SWE1 (second series), active compounds read low 1.01 | locus YJL187C, strain SWE1, active compounds read low 1.01 | locus YJR043C, strain POL32, active compounds read low 0.996 | locus YJR066W, strain TOR1, active compounds read low 0.99
